# hDAT+cocaine – changed hDAT dopamine uptake under cocaine IC80, either direction, primary screen, cocaine antagonist project, cell-based, LLC-PK1 hDAT, [14C]-dopamine uptake, MLSMR | B-score at 10 µM | LLC-PK1 hDAT cells, [14C]-dopamine uptake with cocaine IC80; actives deviate in either direction | AID 449768, 2010 | Sodium-dependent dopamine transporter (Homo sapiens), Q01959 | 110,000 compounds, 1.3% hits;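 active means Z score or B-score, a plate-position-corrected score, falls beyond the plate's 99.7% confidence bounds, in either direction; inactive means both scores lie inside the 99.7% bounds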
# CYP2C19 inhib – blockers of cytochrome P450 2C19 activity – biochemical, luminescence, ADME assay, primary screen | inhibition, % at 5 µM | P33261 | CYP2C19 Supersomes, luciferin-H EGE luminescence, 30 min | 96,000 compounds, 21% hits;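 active means CYP2C19 inhibition above a set limit at 5 µM in the primary screen, cut at about 50% in these data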
# D1 mod – D1 CRE-luciferase signal change, two-sided – cell-based, HEK293 D1, dopamine EC30, D1 allosteric modulator project, primary screen | dopamine EC30 potentiation; actives deviate in either direction | B-score at 10 µM | D(1A) dopamine receptor (Homo sapiens), P21728 | AID 641, 2007 | 58,000 compounds, 5.9% hits;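 active means luminescence count or its row- and column-corrected plate score outside the 99.7% band of the plate's sample wells, on either side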
# CYP2C9 inh – blockers of cytochrome P450 2C9 activity – biochemical, luminescence, ADME assay, primary screen; P11712; CYP2C9 Supersomes, luciferin-H conversion; inhibition, % at 5 µM; 96,000 compounds, 20% hits; AID 777, 2007;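 active means blocking of liver enzyme CYP2C9 beyond about 50% at 5 µM, limit read from the data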
# CYP2C19 act – human CYP2C19 activators, primary screen, biochemical, luminescence; Cytochrome P450 2C19 (Homo sapiens), P33261; recombinant CYP2C19, luciferin-H EGE luminescence; active compounds read high; 0 = fully inhibited enzyme, 1 = untreated enzyme; activation factor at 5 µM; 96,000 tested, under 10 active;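 active means activation factor of at least 2 at 5 µM in the primary screen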
# CYP2C9 act – human CYP2C9 activators, primary screen, biochemical, luminescence | 96,000 compounds, 1.4% hits | Cytochrome P450 2C9 (Homo sapiens), P11712 | activation factor at 5 µM | recombinant CYP2C9, luciferin-H conversion; active compounds read high; factor 1 = untreated enzyme, 0 = blocked;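 active means activation factor of 2 or more for CYP2C9 at a 5 µM dose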
# Hits are given with their value; . = inactive; / = no result given. A selection: hits, their analogues and other compounds. The true share with any hit is near 28%.
SMILES,hDAT+cocaine,CYP2C19 inhib,D1 mod,CYP2C9 inh,CYP2C19 act,CYP2C9 act
c1ccc(-c2n[nH]c3ccccc23)cc1,.,.,.,.,.,.
CCCC(=O)Nc1ccccc1-c1nnn(CC(=O)Nc2ccc(OCC)cc2)n1,.,/,.,/,/,/
O=c1oc2c3c4c(cc2c2c1CCC2)OCCN4CCC3,.,.,.,.,.,.
Cc1ccc(Oc2c(C=O)c3ccccc3n2C)cc1,.,68,/,.,.,.
CCOC(=O)C(NCc1ccccc1)(NC(=O)c1ccccc1)C(F)(F)F (configuration not stated),.,52.1,/,.,.,.
O=c1c2ccccc2nnn1CSc1nnc(-c2ccc3c(c2)OCO3)o1,.,.,/,.,.,.
CCCCCNc1nc(-c2ccccc2)cs1,.,76.5,/,63.7,.,.
O=S(=O)(NCc1ccco1)c1cccc(S(=O)(=O)N2CCOCC2)c1,.,50,.,.,.,.
CCc1ccccc1N(C(=O)CCC(=O)Nc1cc(C)on1)C(C(=O)NC1CCCC1)c1ccco1 (configuration not stated),.,74.7,/,57.7,.,.
CCc1ccc2[nH]c(=O)c(CN(Cc3ccc4c(c3)OCO4)C(=O)c3ccco3)cc2c1,.,.,.,.,.,.
O=C(Nc1nc(-c2cccs2)c(-c2ccccc2)s1)c1ccco1,.,66,/,96,.,.
Nc1nnnn1/N=C/c1ccc(O)cc1,.,68.4,/,84.4,.,.
Cc1noc(C)c1C(=O)Nc1cccnc1,.,.,.,.,.,.
COc1ccc(-c2nc(N)n[nH]2)cc1,.,.,/,.,.,.
N=c1ncn(CC(O)CO)c2nc(N3CCOCC3)[nH]c12 (configuration not stated),.,.,/,.,.,.
Cc1cc(C(=O)CN2C(=O)NC(c3ccccc3)(c3ccccc3)C2=O)c(C)n1Cc1ccccc1,.,.,/,70,.,.
COc1ccc2ccccc2c1C1CC(=O)N2CN(Cc3ccco3)CSC2=C1C#N (configuration not stated),.,55,.,86,.,.
CCC(C)c1ccccc1NC(=O)COC(=O)c1ccc(C)c(NC(=O)c2ccco2)c1 (configuration not stated),.,75,/,.,.,.
O=C(c1cccs1)N(Cc1ccco1)C1CCS(=O)(=O)C1 (configuration not stated),.,56,.,.,.,.
COC(=O)c1ccccc1NC(=O)c1ccc(COc2cc(C)cc(C)c2)o1,.,.,/,.,.,.
O=C1CC(C(=O)Nc2ccc(Br)cc2)C2(CCCC2)O1 (configuration not stated),/,97.3,.,60.8,.,.
CCn1cnc2cc(NCc3ccncc3)ccc21,.,.,.,62,.,.
O=C(COC(=O)c1ccc2ccccc2c1)Nc1ncc(C(F)(F)F)cc1Cl,.,.,/,.,.,.
Cc1ccc(N(CC(=O)NC2CCCC2)C(=O)CCCC(=O)Nc2ccccn2)cc1C,.,56,.,56,.,.
COc1cccc2c1NC(C(=O)O)C1CC=CC21 (configuration not stated),/,/,.,/,/,/
SMILES,hDAT+cocaine,CYP2C19 inhib,D1 mod,CYP2C9 inh,CYP2C19 act,CYP2C9 act
CCOC(=O)C(CC)n1cnc2c(nnn2-c2ccc(C)cc2)c1=O (configuration not stated),.,.,.,50,.,.
O=C(O)c1ccc(Sc2nnc(-c3cccc(Br)c3)o2)c([N+](=O)[O-])c1,.,.,/,66,.,.
O=C(Nc1c(C(=O)N2CCOCC2)cnn1-c1ccccc1Cl)c1ccco1,.,.,.,.,.,.
COc1cc2nc(SCc3c(C)noc3C)n(CCC3=CCCCC3)c(=O)c2cc1OC,.,.,.,74,.,.
Cn1nc(-c2ccccc2)c(-c2nc(-c3cccc(Cl)c3)no2)c1Cl,.,.,/,60.5,.,.
CCOc1cc(C(=O)N2CCC(CC3CC(c4ccccc4)=NO3)(C(=O)NCc3ccc(OC)cc3)CC2)cc(OCC)c1OCC (configuration not stated),.,/,/,/,/,/

# Source: PubChem
